Compounds with a hit are over-represented: about 6.2% of the library has one in this group of screens.
ATXN viability = viability counter-screen for ATXN expression inhibitors. Potency, µM (highest dose often 56.7 µM), actives largely listed as cytotoxic. actives 0.49% (n = 400,000). S2 cells (HEK-293 line with an ATXN2-luciferase reporter) viability, CellTiter-Fluor protease fluorescence, 24 h; note: nearly all actives have a fitted effect of over 40% in size
KB-V1 cytotox = KB-V1 MDR subline cytotoxicity. KB-V1 MDR cells viability, CellTiter-Glo, 72 h. Potency, µM (doses to about 46.1 µM), hits mostly cytotoxic. actives 3.4% (n = 400,000); note: % is set by controls: 0 for no effect and ±100 for the full control effect; nearly all actives have a fitted effect of over 60% in size
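KB-V1 cells (P-gp-expressing MDR subline of KB-3-1) in phenol-red-free DMEM with 10% FBS were exposed to library compounds over a concentration series for 72 h at 37 degrees C. Viability read by CellTiter-Glo luminescence; concentration-effect curves fitted after normalization.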
HT1080 IDH1KD tx = HT-1080 IDH1 knockdown cell toxicity (counter line); Potency, µM (series often up to 46.1 µM), for inactives: top-dose activity, negative = toxicity, usual class: cytotoxic; actives 2% (n = 360,000); HT-1080 IDH1 knockdown viability, ATP luminescence, 48 h;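 note: 0% = DMSO wells and -100% = cell-free medium wells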
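Cytotoxicity counter-line: IDH1KD HT-1080, 48 h, CellTiter-Glo. Curves classed by r2, magnitude and activity.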
ATXN2 expr inh = inhibitors of ATXN2 expression | HEK-293 ATXN2-luciferase reporter, luminescence, 24 h | Potency, µM (highest dose often 57 µM), for the others: at the top dose activity change, negative = inhibition, most hits filed as inhibitors | actives 0.72% (n = 360,000); note: % is set by controls: 0 for no effect and ±100 for the full control effect; nearly all actives have a fitted effect of over 55% in size
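ATXN2-luciferase reporter cells (luciferase flanked by upstream and downstream ATXN2 gene portions) were treated 24 h at 37 °C with compounds at up to 57 uM. SteadyGlo luminescence gave expression; GF-AFC fluorescence gave viability.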
HT1080-NT tox = kills 2HG-producing HT-1080-NT fibrosarcoma cells; actives 1.6% (n = 360,000); HT-1080-NT fibrosarcoma viability, CellTiter-Glo ATP luminescence, 48 h; Potency, µM (doses to about 46.1 µM), inactives show at the top dose activity, negative = less viability, actives largely listed as cytotoxic;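 note: NT is the 2HG producing partner of a matched IDH1 knockdown line; 0% = DMSO-treated cells and -100% = media-only wells without cells; nearly all actives have a fitted effect of over 55% in size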
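Fibrosarcoma NT cells, 750 per well in 5% FBS RPMI, were exposed to compound for 48 hours. Viability: CellTiter-Glo luminescence.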
KB-3-1 cytotox = kills parental KB-3-1 adenocarcinoma cells; KB-3-1 viability, CellTiter-Glo ATP luminescence, 72 h; Potency, µM (doses to about 46.1 µM), hits mostly cytotoxic; actives 1.4% (n = 400,000); note: % is set by controls: 0 for no effect and ±100 for the full control effect; nearly all actives have a fitted effect of over 60% in size
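KB-3-1 parental drug-naive adenocarcinoma cells in DMEM/10% FBS, incubated 72 h at 37 C with pin-transferred compounds across a concentration series. Viability by CellTiter-Glo luminescence; concentration-response curves fitted after normalization.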
Numbers without * were called inactive; i = inactive; ? = inconclusive; . = no result shown. Calls come from the whole dose curve; as a rule, active = well fitted curve in the direction sought with a large enough effect; inconclusive = small, poorly fitted or top-dose-only effect, or another doubt; inactive = no such curve, though single readings can be large; an effect the other way counts as inactive or inconclusive. Potency is the fitted concentration of half-maximal effect.

SMILES | ATXN viability | KB-V1 cytotox | HT1080 IDH1KD tx | ATXN2 expr inh | HT1080-NT tox | KB-3-1 cytotox
COc1ccc(-c2cc(C(F)(F)F)n3nc(C(=O)OC(C)C)cc3n2)cc1 | . | i | . | . | . | i
Cc1ccc(C(=O)N/N=C(/CC(=O)c2cccs2)C(F)(F)F)cc1 | ? | ? | ? | -18% | 26µM* | ?
NCCCNc1ccc(Br)cn1 | . | . | 5% | . | 23% | .
CCN1CCN(c2ncc3c(n2)CC(c2cc(OC)c(OC)c(OC)c2)CC3=O)CC1 (centres undefined) | i | i | 4.1µM* | -18% | ? | ?
CCCOc1ccc(OCCOCCNCc2ccccc2)cc1 | i | 8.2µM* | -2% | -13% | -14% | i
Cc1ccc(Cl)cc1NS(=O)(=O)c1cc2c(cc1Cl)CCC(=O)N2 | . | i | . | . | . | i
CN1CCC(=C2c3ccccc3CCc3sccc32)CC1 | ? | ? | ? | -20% | 18µM* | i
O=S(=O)(c1ccccc1)c1nc(Nc2ccccc2N2CCOCC2)sc1Cl | i | 21µM* | -25% | -19% | ? | i
Cn1c(SCC(=O)N2CCN(Cc3ccccc3)CC2)nnc1-c1ccncc1 | i | i | -2% | 4% | 7% | i
CC1(C)CC(=O)C2=C(C1)OC(N)=C(C#N)C21C(=O)N2CCCc3cccc1c32 (centres undefined) | i | i | 0% | -2% | 12% | i
Cc1ccc(C(=O)c2c3ccc([N+](=O)[O-])cc3[n+]([O-])n2CCCC(N)=O)cc1 | ? | i | -20% | ? | -3% | ?
Cc1cc(NN)nc2ccc(Cl)cc12 | i | 13µM* | -5% | 0% | -6% | ?
c1ccc(CSc2nnc(SCc3ccccn3)s2)nc1 | i | 16µM* | 9% | 21% | 19% | i
CCNC1CCC(Nc2ccnc3cc(Cl)ccc23)CC1 (centres undefined) | ? | ? | ? | ? | -1% | ?
CC12c3ccccc3C(c3ccccc31)C1C(=O)N(c3cccnc3)C(=O)C12 (centres undefined) | i | 15µM* | 14% | -2% | 5% | i
O=C(Cc1ccccc1)NNC(=O)Nc1ccc(Cl)c(Cl)c1 | i | i | 15µM* | -12% | -15% | i
Cc1cccc(NC(=O)N2CCC(N3CCN(Cc4ccccc4)C(=O)C3=O)CC2)c1C | i | ? | . | 14% | . | i
COc1cc(/C=N/OCC(=O)NC2CCCCC2C)ccc1OCc1ccc(Cl)cc1 (centres undefined) | i | 8.2µM* | ? | 42% | -21% | ?
Nn1c(-c2ccc(F)cc2)nc2ccccc2c1=O | i | i | 14% | 5% | 1% | i
CCS(=O)(=O)NCc1c(C)ncc2c1CCN(C(=O)c1ccc(F)cc1)C2 | i | . | . | . | . | .
Cc1cc(NC(=O)CSc2cn(CCNC(=O)c3ccc(Cl)cc3)c3ccccc23)no1 | 19µM* | i | -7% | 0% | -7% | i
CCOC(=O)c1c(C)oc2ncnc(N3CCN(c4ccccc4F)CC3)c12 | ? | i | . | ? | . | i
Cc1nc2ccccc2nc1CN1CCOc2ccc(C(C)(O)COc3ccccc3)cc2C1 (centres undefined) | i | . | . | . | . | .
COc1ccc(-c2cc3nc(C)c(CCC(=O)NCc4ccco4)c(C)n3n2)c(OC)c1 | i | 4.6µM* | -4% | 5% | -1% | i
COc1ccc2c(-c3ccc(S(N)(=O)=O)cc3)c(-c3ccc(S(C)(=O)=O)cc3)sc2c1 | i | i | ? | ? | 23µM* | i
SMILES | ATXN viability | KB-V1 cytotox | HT1080 IDH1KD tx | ATXN2 expr inh | HT1080-NT tox | KB-3-1 cytotox
COc1ccc(Br)cc1C(=O)NC(=S)Nc1ccc(CN2CCOCC2)cc1 | i | i | ? | 25µM* | ? | i
Cc1cc(C)cc(SCc2noc(C(=O)NCCN(C)C)c2C(=O)NCCN(C)C)c1 | i | i | ? | ? | 18µM* | ?
COc1ccc(S(=O)(=O)N2c3cc(Cl)ccc3Oc3nc4ccccc4nc32)cc1 | i | 7.3µM* | 0.92µM* | 0% | ? | 2.1µM*
CC(CC(=O)Nc1ccc(F)cc1)S(=O)(=O)c1cc2c3c(c1)CCN3C(=O)CC2 (centres undefined) | i | i | . | 2% | . | i
COc1ccc(-c2oc3ncn4nc(Cc5ccccc5)nc4c3c2-c2ccc(OC)cc2)cc1 | i | 3.7µM* | 7% | -7% | 10% | i
CC(C)c1ccc(N=c2c([N+](=O)[O-])nn(-c3ccc4c(c3)OCCO4)n2O)cc1 | ? | i | -2% | -31% | -16% | i
Cn1cnc([N+](=O)[O-])c1Sc1nc2ccccc2[nH]1 | ? | i | 18µM* | ? | ? | i
COc1ccc(S(=O)(=O)NCc2cccnc2)cc1NC(=O)c1ccccc1 | i | i | 6% | -12% | 2% | i
COc1ccc(OC)c(CN2CCN(C(=O)c3ccc(F)cc3)CC2)c1 | i | i | 3% | -22% | 11% | i
Cc1ccc(OCC(=O)OC2=C(C(=O)c3ccccc3)N(C)S(=O)(=O)c3ccccc32)cc1 | i | ? | . | -26% | . | i
COC(=O)[C@@H]1CCCN1Cc1ccc2c(c1)CN(Cc1cccn1-c1ccc(Cl)cn1)CCO2 | i | . | . | . | . | .
COc1ccc(OC)c2c(/C=C/c3c[nH]c4ccccc34)ccnc12 | . | ? | . | . | . | 4.1µM*
CCC1CCCCN1C(=O)CSc1n[nH]c(-c2ccccc2)n1 (centres undefined) | . | i | . | . | . | i
N#CCCSc1ncnc2c1oc1ccccc12 | i | 12µM* | ? | -3% | 3% | ?
COC(=O)N/N=C/c1cc(C)n(-c2cccc3ccccc23)c1C | i | 21µM* | 1% | 5% | -4% | ?
COc1ccc(CCN2C(=O)c3ccccc3NC2c2cc(Cl)c(O)c(OC)c2)cc1 (centres undefined) | i | ? | 2.9µM* | 3% | 1.6µM* | ?
O=S1(=O)N=C(Oc2ccc(Br)cc2)c2ccccc21 | . | i | . | . | . | i
CCOC(=O)[C@]12CCCC=C1N(Cc1ccccc1)C(=O)[C@H](CC(=O)NCc1cccc(C(F)(F)F)c1)C2 | . | ? | ? | . | 29µM* | i
Cc1ccc(-n2c(C)cc(C(=O)CN3CCOCC3)c2C)cc1C | i | ? | -1% | . | -2% | i
C=Cc1ccc(Cn2c(C(=O)O)c(CNCc3ccccc3)c3ccc(C)cc32)cc1 | 16µM* | i | . | 0% | . | ?
O=C(Nc1ccc2oc(=O)ccc2c1)c1ccc(-c2cccc([N+](=O)[O-])c2)o1 | . | i | 8.2µM* | -38% | 10µM* | 26µM*

Compound activity deposited in PubChem BioAssay by National Center for Advancing Translational Sciences (NCATS).
